Assay results taken from PMC5540273 (PLoS ONE, 2017).

These compounds were tested on WNK2. Conditions: concentration: 1 μM, replicates: in singlicate; n = 1.
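Further: KINOMEscan kinase panel screen.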

Row | SMILES | %Inh [%]
1 | CCn1cnc2c(N)ncnc21 [GW345098] | 0
2 | Cl.Nc1ncnc2occ(-c3ccc(NC(=O)Nc4cc(C(F)(F)F)ccc4F)cc3)c12 [SB-707548] | 11
3 | CC(=O)Nc1ccc(COc2ccc(Nc3ccnc4cc(-c5ccccn5)ccc34)cc2)cc1.Cl [GW440148] | 9
4 | Cc1nnc(-c2ccc3occ(-c4ccc(C(C)O)cc4)c3c2)o1 (stereo not shown) | 0
5 | Cc1nnc(-c2ccc3ncc(-c4ccc(S(C)=O)cc4)n3c2)o1 (stereo not shown) | 1
6 | c1ccc(-c2n[nH]cc2-c2ccnc3ccccc23)nc1 [GW271431] | 11
7 | CCCCCc1nc2c(N)ncnc2n1CCCCC [SKF-97255] | 0
8 | CN1c2ccc(CNc3ccc(F)cc3)cc2-c2c(cnn2C)S1(=O)=O | 0
9 | NCC(NC(=O)c1cc(-c2cn[nH]c2)c(-c2ccnc3[nH]ccc23)s1)c1ccccc1.O=C(O)C(F)(F)F.O=C(O)C(F)(F)F (stereo not shown) [GSK1325775] | 9
10 | O=C(Nc1n[nH]c2cc(-c3cccc(F)c3)ccc12)C1CC1 [SB-735464] | 0
11 | COc1ccc(COc2cc(-n3cnc4ccccc43)sc2C(N)=O)cc1 [GSK1024304] | 0
12 | CN(C(=O)c1ccc(-c2cc(-c3c[nH]nc3-c3ccccn3)ccn2)cc1)C1CCOCC1 [GW810083] | 0
13 | O=c1cc(N2CCOCC2)nc2n(Cc3cccc(Cl)c3Cl)c(C3CC3)nn12 [GSK2358994] | 0
14 | COc1cc2ncn(-c3cc(OCc4sccc4Cl)c(C(N)=O)s3)c2cc1OC [GSK448459] | 45
15 | CCc1ccnc(/C=C/c2n[nH]c3cc(Sc4ccccc4C(=O)NC)ccc23)c1 | 39
16 | CSc1ccc(-c2cc3ncnc(SCC(=O)O)c3s2)cc1 | 0
17 | COc1ccc(Nc2nccc(N3CCC(NC(=O)Nc4cc(C)ccc4C)C3)n2)cc1 (stereo not shown) [GSK1379741] | 59
18 | Cc1c(Cn2c(C)nn3c(=O)cc(N4CCOC(C)C4)nc23)cccc1C(F)(F)F (stereo not shown) [GSK2344444] | 0
19 | O=C1NC(=O)C(N2CCc3ccccc32)=C1c1cccc(Cl)c1 [SB-408010] | 14
20 | Cn1ccc2ncnc(Oc3ccc(NC(=O)Nc4ccncc4)c(Cl)c3)c21 | 0
21 | O=C(NOCC1CC1)c1ccc(F)c(F)c1Nc1ccc(I)cc1Cl | 0
22 | Cc1ccc(NC(=O)c2ccnc(N3CCN(C)CC3)c2)cc1-c1ccc(C(=O)NCC2CC2)cc1 [GW775604] | 0

Each compound was assayed on WNK3. Conditions: concentration: 1 μM, replicates: in singlicate; n = 1.

Row | SMILES | %Inh [%]
23 | CC(C)(C)n1cnc2c(N)ncnc21 [SKF-97359] | 40
24 | Cc1cccc(Cn2ccn3c(=O)cc(N4CCOCC4)nc23)c1 [GSK2297542] | 12
25 | c1ccc(-c2cc(-c3c[nH]nc3-c3ccccn3)ccn2)cc1 [GW576604] | 0
26 | O=C(Nc1cccc(-c2nn3ncccc3c2-c2ccnc(Nc3cccc(C(F)(F)F)c3)n2)c1)c1c(F)cccc1F [GSK299495] | 44
27 | COc1cc2c(cc1OC[C@@H](O)CO)ncc1c3ccc(C#N)cc3[nH]c21 | 2
28 | N#Cc1ccc(-c2cc(-c3c[nH]nc3-c3ccccn3)ccn2)cc1 [GW693028] | 30
29 | Fc1ccc(-c2ncn(CCCN3CCOCC3)c2-c2ccccn2)cc1 [SB-211742] | 5
30 | COc1ccc(Nc2nccc(N3CCC(NC(=O)Nc4cccc(C(C)=O)c4)C3)n2)cc1 (stereo not shown) [GSK1379731] | 28
31 | Cn1cc(-c2ccc3c(c2)CCN3C(=O)Cc2ccccc2Cl)c2c(N)ncnc21 [GSK2608885] | 6
32 | CNc1ncnc2[nH]ncc12 [SKF-18355] | 12
33 | Cc1cccc(-c2nc(Nc3ccc4ncsc4c3)c3ccccc3n2)n1 [GW867588] | 31
34 | [2H]C([2H])(c1cccc(C(F)(F)F)c1C)n1ccn2c(=O)nc(N3CCOCC3)cc12 [GSK2336394] | 28
35 | Cc1c2ccc(N(C)c3ccnc(Nc4cccc(S(N)(=O)=O)c4)n3)cc2nn1Cc1ccccc1.Cl.Cl [GW787226] | 0
36 | O=C(c1ccc(-c2cc(-c3c[nH]nc3-c3ccccn3)ccn2)cc1)N1CCOCC1 [GW812171] | 4
37 | CCn1cnc2c(N)ncnc21 [GW345098] | 0
38 | Cl.Nc1ncnc2occ(-c3ccc(NC(=O)Nc4cc(C(F)(F)F)ccc4F)cc3)c12 [SB-707548] | 28
39 | CC(=O)Nc1ccc(COc2ccc(Nc3ccnc4cc(-c5ccccn5)ccc34)cc2)cc1.Cl [GW440148] | 21
40 | Cc1nnc(-c2ccc3occ(-c4ccc(C(C)O)cc4)c3c2)o1 (stereo not shown) | 0

Row | SMILES | %Inh [%]
41 | Cc1nnc(-c2ccc3ncc(-c4ccc(S(C)=O)cc4)n3c2)o1 (stereo not shown) | 0
42 | c1ccc(-c2n[nH]cc2-c2ccnc3ccccc23)nc1 [GW271431] | 15
43 | CCCCCc1nc2c(N)ncnc2n1CCCCC [SKF-97255] | 0
44 | CN1c2ccc(CNc3ccc(F)cc3)cc2-c2c(cnn2C)S1(=O)=O | 1
45 | NCC(NC(=O)c1cc(-c2cn[nH]c2)c(-c2ccnc3[nH]ccc23)s1)c1ccccc1.O=C(O)C(F)(F)F.O=C(O)C(F)(F)F (stereo not shown) [GSK1325775] | 21
46 | O=C(Nc1n[nH]c2cc(-c3cccc(F)c3)ccc12)C1CC1 [SB-735464] | 36
47 | COc1ccc(COc2cc(-n3cnc4ccccc43)sc2C(N)=O)cc1 [GSK1024304] | 12
48 | CN(C(=O)c1ccc(-c2cc(-c3c[nH]nc3-c3ccccn3)ccn2)cc1)C1CCOCC1 [GW810083] | 0
49 | O=c1cc(N2CCOCC2)nc2n(Cc3cccc(Cl)c3Cl)c(C3CC3)nn12 [GSK2358994] | 0
50 | COc1cc2ncn(-c3cc(OCc4sccc4Cl)c(C(N)=O)s3)c2cc1OC [GSK448459] | 60
51 | CCc1ccnc(/C=C/c2n[nH]c3cc(Sc4ccccc4C(=O)NC)ccc23)c1 | 0
52 | CSc1ccc(-c2cc3ncnc(SCC(=O)O)c3s2)cc1 | 0
53 | COc1ccc(Nc2nccc(N3CCC(NC(=O)Nc4cc(C)ccc4C)C3)n2)cc1 (stereo not shown) [GSK1379741] | 18
54 | Cc1c(Cn2c(C)nn3c(=O)cc(N4CCOC(C)C4)nc23)cccc1C(F)(F)F (stereo not shown) [GSK2344444] | 2
55 | O=C1NC(=O)C(N2CCc3ccccc32)=C1c1cccc(Cl)c1 [SB-408010] | 0
56 | Cn1ccc2ncnc(Oc3ccc(NC(=O)Nc4ccncc4)c(Cl)c3)c21 | 0
57 | O=C(NOCC1CC1)c1ccc(F)c(F)c1Nc1ccc(I)cc1Cl | 0
58 | Cc1ccc(NC(=O)c2ccnc(N3CCN(C)CC3)c2)cc1-c1ccc(C(=O)NCC2CC2)cc1 [GW775604] | 0
